Experimental findings from PubChem BioAssay (NCI) are described below.

Compounds without any hit were thinned out: in the full panel of roughly 79,000, 15% have a hit. Unmarked numbers belong to inactive results. Activity calls are given as the source filed them. Cut-off read from the data, not from the text of the source: active = growth inhibition above about 70%; inactive = the rest.

A short description of assay [1]: NCI Yeast Anticancer Drug Screen. Data for the rad50 strain (AID 155).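 Note: 0% = growth of vehicle-only cultures of the same strain.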 The following applies: S. cerevisiae rad50 strain growth inhibition, hits give high values; at 50.0 µM unless noted. Summed up: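 Genetically altered yeast (DNA repair pathway); compound treatment; growth inhibition vs vehicle ctrl.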
Assay [2] is described as follows: NCI Yeast Anticancer Drug Screen. Data for the mec2-1 strain (AID 157). The conditions noted are these: S. cerevisiae mec2-1 strain, hits give high values; at 50.0 µM unless noted. Summed up:
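Readout is yeast growth inhibition, normalised to vehicle-treated controls, in the mec2-1 strain exposed to compound.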

A short description of assay [3]: NCI Yeast Anticancer Drug Screen. Data for the sgs1 mgt1 strain (AID 161).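 Note: 0% = growth of cultures given vehicle only.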 The conditions noted are these: S. cerevisiae sgs1 mgt1 strain, hits give high values; at 50.0 µM unless noted. Summed up:
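This yeast growth screen uses a strain with defined DNA-repair lesions; compound-treated growth is compared with vehicle-treated growth.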

Assay [4] is described as follows: NCI Yeast Anticancer Drug Screen. Data for the cln2 rad14 strain (AID 165).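 Note: 0% = growth equal to vehicle treated cultures.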 The conditions noted are these: S. cerevisiae cln2 rad14 strain, hits give high values; at 50.0 µM unless noted. Summed up: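 Relative to vehicle controls, growth inhibition of compound-treated cln2 rad14 yeast was recorded.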
Assay [5] is described as follows: NCI Yeast Anticancer Drug Screen. Data for the bub3 strain (AID 167). The following applies: S. cerevisiae bub3 mutant strain, hits give high values; at 50.0 µM unless noted. Summed up:
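Yeast carrying a defined mutation is treated with each compound, and growth is compared with that of vehicle-exposed cells to give inhibition.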

A short description of assay [6]: NCI Yeast Anticancer Drug Screen. Data for the mlh1 rad18 strain (AID 175). The conditions noted are these: S. cerevisiae mlh1 rad18 strain growth inhibition, hits give high values; at 50.0 µM unless noted. Summed up: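 Test agents were incubated with a yeast strain of defined genotype (DNA damage repair defect). Inhibition of growth was derived by comparison with vehicle-exposed cultures.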

In the case of `NC(C=O)C(O)C(O)C(O)CO` (stereo unspecified), the growth inhibition in assay [1] was -1.75%; in assay [2], -18.2%; in assay [3] it was 4.95%; in assay [4], -10.2%; in assay [5] it was -19.5%; in assay [6], -6.9%.

As for `Cc1ccc(S(=O)(=O)/C=C(/SC#N)C2CCCCC2)cc1`, the growth inhibition was 32.5% in assay [1]; 90.6% (active) in assay [2]; 69.5% in assay [3]; 17.9% in assay [4]; 83.1% (active) in assay [5]; 79.7% (active) in assay [6].

For `COc1ccc2c(c1)c(CC(=O)O)c(C)n2Cc1ccccc1`, the growth inhibition was -13.7% in assay [1]; -16% in assay [2]; -13.7% in assay [3]; -14.8% in assay [4]; 17.4% in assay [5]; -7.65% in assay [6].

As for `N#Cc1c(-c2ccccc2)[nH]c2ccccc2c1=O`, the growth inhibition in assay [1] is 54.7%; in assay [2] it was 55.4%; in assay [3] it was 2.05%; in assay [4], 11.3%; in assay [5], -3.65%; in assay [6], -17.5%.

As for `CCC[CH2][Sn]1([CH2]CCC)[O]C2C(CO)OC(n3c(Br)c(C#N)c4c(N)ncnc43)C2[O]1` (stereo unspecified), the growth inhibition in assay [1] was 98.4% (active); in assay [2], 98.5% (active); in assay [3] it was 98.7% (active); in assay [4], 98.7% (active); in assay [5], 97.7% (active); in assay [6], 98% (active).

With `CS(=O)(=O)OCC1OC(n2ncc(=O)[nH]c2=O)C(O)C1O` (stereo unspecified), the growth inhibition is 6.9% in assay [1]; 13.7% in assay [2]; -7.1% in assay [3]; -2.45% in assay [4]; 2.95% in assay [5]; 11% in assay [6].

On to `CC1CCC2C(C)C(=O)OC2C2(C)C(=O)C=CC12` (stereo unspecified), for which the growth inhibition is 11.9% in assay [1]; -12.3% in assay [2]; 13.7% in assay [3]; 22.6% in assay [4]; 2.7% in assay [5]; -27.4% in assay [6].

Consider `O=C1/C(=C/c2ccc(Cl)cc2)CCC1CN1CCOCC1` (stereo unspecified), for which the growth inhibition in assay [1] is 89.8% (active); in assay [2], 92.2% (active); in assay [3] it was 89.2% (active); in assay [4], 92.3% (active); in assay [5], 91.1% (active); in assay [6], 92% (active).

Consider `COc1ccc(/C(Cc2ccccc2)=N/Nc2ccc([N+](=O)[O-])c([N+](=O)[O-])c2)cc1`, for which the growth inhibition in assay [1] is 48.1%; in assay [2], -8.15%; in assay [3] it was 23.5%; in assay [4], 6.35%; in assay [5], 9.7%; in assay [6] it was 20.1%.

Consider `Cc1cc(O)cc(C)c1O`, for which the growth inhibition in assay [1] is 7.05%; in assay [2], 5.45%; in assay [3], 2.8%; in assay [4], -23.4%; in assay [5], -0.3%; in assay [6], -7.75%.

As to `C=C(C)C1CCC2(C)C1CCC1(C)C2CCC2C3(C)C4OC(OC4=O)C(C)(C)C3CCC21C` (stereo unspecified), the growth inhibition is -0.8% in assay [1]; -20% in assay [2]; 11.8% in assay [3]; 0.1% in assay [4]; 17.6% in assay [5]; -53% in assay [6].

As for `CC(=O)c1oc2cc([N+](=O)[O-])c3ccccc3c2c1C`, the growth inhibition in assay [1] was 14.7%; in assay [2], -8.55%; in assay [3], 26.3%; in assay [4], 11.6%; in assay [5], -5.35%; in assay [6], 40.1%.

Turning to `CCOCNC(=O)NCC(F)(F)C(F)(F)C(F)(F)C(F)(F)C(F)(F)C(F)(F)C(F)(F)F`, the growth inhibition in assay [1] is -1.55%; in assay [2], -21.5%; in assay [3] it was -4.6%; in assay [4], -5.5%; in assay [5], -1.65%; in assay [6], 12.9%.

As to `O=C(O)CCN1C(=O)CSC1=S`, the growth inhibition in assay [1] was 6.7%; in assay [2], 2.15%; in assay [3] it was -21.8%; in assay [4], -2.4%; in assay [5], 20.6%; in assay [6], -5.7%.

Consider `CC1(CO)C2CCC(CC2)C1CO` (stereo unspecified), for which the growth inhibition in assay [1] was -3%; in assay [2], 1.85%; in assay [3], -4.4%; in assay [4], -20.2%; in assay [5] it was -5.1%; in assay [6], 2.5%.

Take `COc1ccc(NC(=O)CC(=O)n2nc(-c3ccccc3)c(N=Nc3ccccc3C(=O)O)c2-c2ccccc2)cc1`: the growth inhibition in assay [1] is -28.8%; in assay [2], -13.1%; in assay [3], -2.05%; in assay [4] it was 2.85%; in assay [5], 2.25%; in assay [6] it was -13.5%.

Regarding `CC(C)OC(=O)Nc1cccc(Cl)c1F`, the growth inhibition is 15.9% in assay [1]; -10.8% in assay [2]; -6.2% in assay [3]; -0.75% in assay [4]; 8.2% in assay [5]; 8.65% in assay [6].

Consider `Cn1cc(C(=O)c2ccccc2)cc(C(=O)c2ccccc2)c1=O`, for which the growth inhibition was -3.05% in assay [1]; -12.1% in assay [2]; -6.05% in assay [3]; 1.5% in assay [4]; -15.2% in assay [5]; -36.5% in assay [6].

For the molecule `CON1C(=O)C(c2ccccc2)c2ccccc21` (stereo unspecified), the growth inhibition in assay [1] was 58%; in assay [2] it was 22.6%; in assay [3], 47.8%; in assay [4], 3.1%; in assay [5] it was 10.7%; in assay [6], 6.65%.

As for `N#CSc1ccc(NN)cc1`, the growth inhibition in assay [1] was 11.2%; in assay [2], -2.05%; in assay [3] it was 30.4%; in assay [4], -4.65%; in assay [5], 33.7%; in assay [6], 1.55%.

As to `Brc1cc(Br)cc(CN2CCOCC2)c1`, the growth inhibition was 34% in assay [1]; 15.1% in assay [2]; 49.6% in assay [3]; 48% in assay [4]; 56.8% in assay [5]; 46.2% in assay [6].
